# Structures can show the parent of a compound that is named as a salt.
# Tested on: HeLa
# Experiment: percent cells in S phase; higher = more S arrest
# Conditions: 10 µM; 20 h
# Procedure: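 HTS of 79,827 drug-like compounds at 10 uM. HeLa cells in 384-well plates were treated for 20 h, fixed, stained with Vybrant DyeCycle Green and scanned on an Acumen eX3 cytometer to give per-well cell cycle profiles (% cells in each phase). The plate Z' was 0.51. Only hits are listed: G1 hits >4 SD and S hits >5 SD from the mean.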
row,Compound,percent cells in S phase
1,O=C1c2c(O)ccc(O)c2C(=O)c2c(NCCNCCO)ccc(NCCNCCO)c21 [Mitoxantrone dihydrochloride] (hit class: G1-phase inhibitor),6.2%
2,CCN(CC)Cc1c(O)ccc2c(=O)c(-c3ccccc3)coc12 (hit class: S-phase inhibitor),22.3%
3,c1ccc2c(c1)Nc1nc3ccccc3nc1O2 (hit class: G1-phase inhibitor),7.38%
4,COc1ccc(C(=O)c2coc3ccc(OC)cc3c2=O)cc1 (hit class: G1-phase inhibitor),7.3%
5,C[C@@H]1C[C@H]2[C@@H]3C[C@H](F)C4=CC(=O)C=C[C@]4(C)[C@@]3(Cl)[C@@H](O)C[C@]2(C)[C@H]1C(=O)COC(=O)C(C)(C)C [Clocortolone pivalate] (hit class: S-phase inhibitor),23.2%
6,Cn1c(SCc2ccccc2)nc2ccccc2c1=O (hit class: S-phase inhibitor),20.6%
7,Nc1ccn([C@H]2CC[C@@H](CO)O2)c(=O)n1 [Zalcitabine] (hit class: S-phase inhibitor),21.2%
8,Cc1ccc(-c2cc(-c3ccccc3Cl)[nH]n2)c(O)c1 (hit class: G1-phase inhibitor),7.81%
9,CC[C@@H](C(=O)[C@@H](C)[C@@H](O)[C@H](C)CCc1ccc(C)c(O)c1C(=O)O)[C@H]1O[C@](CC)([C@H]2CC[C@](O)(CC)[C@H](C)O2)C[C@@H]1C [Lasalocid sodium salt] (hit class: G1-phase inhibitor),8.33%
10,Cc1cc([N+](=O)[O-])ccc1NCc1ccc(F)c(F)c1 (hit class: G1-phase inhibitor),9.44%
11,COc1ccc(CSc2nncn2N)cc1 (hit class: S-phase inhibitor),19.7%
12,CC(=O)C1=C(O)C(=O)N(CC(=O)O)C1c1ccccc1F (configuration not stated) (hit class: S-phase inhibitor),20.4%
13,Cc1cc(N2CCCCC2)c(F)cc1[N+](=O)[O-] (hit class: S-phase inhibitor),29.5%
14,COc1c(C)c2c(c(O)c1C/C=C(\C)CCC(=O)O)C(=O)OC2 [Mycophenolic acid] (hit class: S-phase inhibitor),27.7%
15,O=C(COc1ccc(Cl)cc1)NC(Cc1c[nH]c2ccccc12)C(=O)O (configuration not stated) (hit class: G1-phase inhibitor),6.86%
16,C[C@@H]1CCC[C@H](C)N1NC(=O)c1ccc(Cl)c(S(N)(=O)=O)c1 [Clopamide] (hit class: G1-phase inhibitor),8.75%
17,COc1[nH]c2ccccc2c1C=NO (hit class: S-phase inhibitor),19.8%
